The results in this text go back to PubChem BioAssay (NCI).

“And” between values parts separate entries of the source, which are not always exact repeats. Equal values may be shown once. This is part of a sample that, as a whole, favours compounds with a hit. Of some 83,000 tested, about 20% had one in any assay.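 Testing used 96-well plates and a 48-hour single-concentration exposure. Example: -40 means 40% of the starting cells died.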 Values without a mark were called inactive. The source made the active and inactive calls. How the source made its calls: active means growth percent below 10; inactive means the rest.

In the assay the test system is HL-60(TB) leukemia. The experiment in a line: NCI-60 one-dose screen, 48 h (100 = growth as untreated, 0 = no growth, -100 = all killed). The following applies: 10 µM unless noted.
Turning to `CCNS(=O)(=O)c1ncnc2nc[nH]c12`, the growth was 112%.
To `CCN(CC)CCCNc1nc(C)cc(Nc2ccc3nc(C)cc(N)c3c2)n1` belongs 106%; to `IC(I)I`, 98.3%; to `O=C(CN1CCCCC1)Sc1nnc2sc3ccccc3n12`, 98.6%.
To `Cc1cc(N(CCCNc2ccnc3cc(Cl)ccc23)Cc2cccs2)nc(Cl)n1` belongs -3.12% (active); to `COc1ccc(/C=C/C(=O)c2cccc(OCCCCOc3cccc(C(=O)/C=C/c4ccc(OC)c(OC)c4)c3)c2)cc1OC`, 68.6%.
To `O=C(CSc1nc2sc3c(c2c(=O)n1-c1ccccc1)CCCCC3)N/N=C/c1ccc(F)cc1` belongs 110%; to `CCOC(=O)NC(N)=O`, 92.4%; to `COc1cc2cc(Oc3ccc(NC(=O)c4cccc(C(F)(F)F)c4)cc3)c(C)nc2cc1OC`, 27.8%.
Consider `Cc1cccc(/C=C\C(=O)c2ccccc2)c1`, for which the growth was 98.8% and 58.7%.
Take `COc1ccc(/C=N\NC(=O)c2cc(-c3ccc(Br)cc3)n(-c3ccc(S(N)(=O)=O)cc3)n2)cc1`: the growth is 33.5%.
Turning to `CC(=O)Nc1ccc2cc3ccc(NC(C)=O)cc3nc2c1`, the growth was 131% and 96.4%.
To `O=C(COc1ccc(-c2nc3ccccc3[nH]2)cc1)N=Nc1c(O)[nH]c2ccc(Cl)cc12` belongs 39.9%; to `C=C1c2nc3ccccc3n2C=C(c2ccc(OC)cc2)N1Cc1ccccc1`, 80%.
The value for `O=C(O)/C(=C\c1ccc(Cl)cc1)c1ccc(Cl)cc1` was 53.3%.
